About 79,000 compounds went through this panel and 15% of them were active in at least one assay; those are over-represented in the sample as a whole. Values without a mark were called inactive. The source made the active and inactive calls. Rule as the data show it: active = growth inhibition above about 70%; inactive = the rest.

The nature of one assay: NCI Yeast Anticancer Drug Screen. Data for the sgs1 mgt1 strain (AID 161).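 Also: 0% = growth of cultures given vehicle only.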 Conditions: S. cerevisiae sgs1 mgt1 strain, at 50.0 µM (retest, dose inferred, filed as 5.0), stronger effect = higher value. The method in brief: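 Percent growth inhibition was derived by comparing compound-exposed mutant yeast with vehicle-exposed cultures. The strain carries alterations in DNA damage repair.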
For `CCOC(=O)c1csc(=S)[nH]1`, the growth inhibition is 95% (active).
Take `CC(=O)[O-].O=C(N/N=C/c1ccccc1[O-])c1ccccc1.[Zn+2]`: the growth inhibition is 86% (active).
Same read-out and setting: in the case of `Clc1ccc(C(CCOc2ccccc2Br)Cn2ccnc2)c(Cl)c1` (stereo not drawn) it was 99% (active); in that of `CCCC(C)C/C(C)=C\C(C)(C)C1CC(=O)N(CC)C1=O` (stereo not drawn), 54%; in that of `CSC(SC)=C1C(=O)NC(Cc2ccccc2)C1=O` (stereo not drawn), 66%.
As to `CCCCCCSc1nc2ccc(N=Cc3ccccc3O)cc2s1`, the growth inhibition was 88% (active).
Turning to `Cc1cc(C(=O)O)c(C)c2c1sc1ccccc12`, the growth inhibition is 82% (active).
As for `O=C(Nc1ccc(Cl)cc1)Nc1nnc2nc(C(C(=O)/C=C/c3ccccc3)c3nc4nnc(NC(=O)Nc5ccc(Cl)cc5)n4[nH]c3=O)c(=O)[nH]n12`, the growth inhibition is 2%.
On the same count and under the same terms, the figure for `O=c1c(SSc2coc3ccccc3c2=O)coc2ccccc12` is 98% (active).
With `C[n+]1c(/C=C/c2ccc(N3CCCC3)cc2)sc2ccccc21`, the growth inhibition was 99% (active).
In the case of `CCC(C(c1ccc(Cl)cc1)c1ccc(Cl)c(Cl)c1)[N+](=O)[O-]` (stereo not drawn), the growth inhibition is 12%.
Consider `O=C1OC(C2OC(=O)C(=O)C2C(=O)c2ccc([N+](=O)[O-])cc2)C(C(=O)c2ccc([N+](=O)[O-])cc2)C1=O` (stereo not drawn), for which the growth inhibition was 86% (active).
As for `O=[N+]([O-])c1ccc(O)c(C2CCCCC2)c1`, the growth inhibition was 99% (active).
Turning to `O=C1c2ccccc2C(=O)N1/N=C\c1ccccc1[N+](=O)[O-]`, the growth inhibition is 96% (active).
For the compound `CC(C)(C)C(=O)CC(=O)C(F)(F)C(F)(F)C(F)(F)F.CC(C)(C)C(=O)CC(=O)C(F)(F)C(F)(F)C(F)(F)F.CC(C)(C)C(=O)CC(=O)C(F)(F)C(F)(F)C(F)(F)F.[Gd]`, the growth inhibition was 82% (active).
On to `Oc1ccc(N=Nc2ccccc2)cc1`, for which the growth inhibition is 64%.
`Cc1cc(NC(=S)SCc2ccc(F)cc2)ccc1Br`: the growth inhibition is 100% (active).
Still for that read-out and setting: in the case of `OC(CN1CCc2ccccc2C1)c1ccc2ccccc2c1` (stereo not drawn) it was 86% (active); in that of `O=C1C=C/C(=C(/c2ccc(O)c(O)c2)c2ccccc2S(=O)(=O)O)C=C1O`, 2%.
As to `Cc1cc(N)c2cc(NC(=O)Nc3ccc4nc(C)cc(N)c4c3)ccc2n1`, the growth inhibition was 67%.
As to `CC(=O)N/N=C1/CC[C@@]2(C)C(=CC[C@H]3C4CCC(C(C)CCCC(C)C)[C@@]4(C)CCC32)C1(C)C` (stereo partly drawn), the growth inhibition was 84% (active).
On to `Cc1ncn(-c2ccccc2O)c1C`, for which the growth inhibition is -14%.
Turning to `Oc1ccc(-c2nnc(-c3ccccc3)nn2)cc1`, the growth inhibition is -63%.

Staying with this assay, now noted: S. cerevisiae sgs1 mgt1 strain, at 50.0 µM, stronger effect = higher value.
Turning to `CC1CCN(CCOC(=O)C(c2ccccc2)C2C=CCCC2)C1C` (stereo not drawn), the growth inhibition is 84.5% (active).
With `CC(CCCN(C)Cc1ccccc1)Nc1ccnc2cc(Cl)ccc12` (stereo not drawn), the growth inhibition is 99.5% (active).
For the compound `O=C(/C(Cl)=N/O)c1ccccc1`, the growth inhibition was 49.3%.
For `CN(C)C1C[C@@H](O[Si](C)(C)C(C)(C)C)C=C1S(=O)(=O)c1ccccc1` (stereo partly drawn), the growth inhibition was 36.4%.
With `Nc1nnc(Cc2ccc(Br)cc2)o1`, the growth inhibition is 24.3%.
As to `CSc1nc(C)cc(SCc2ccc(Cl)cc2Cl)n1`, the growth inhibition was -0.95%.
Same read-out and setting: the figure for `CC[N](CC)[Ge]([CH2]C)[CH2]C.CC[N](CC)[Ge]([CH2]C)[CH2]C` is 56.4%; for `Cc1c(-c2ccccc2)ccnc1/C=N/NC(=S)Nc1ccc(N(C)C)cc1` it is 70% (active).
Turning to `Cc1cc(C)nc(NS(=O)(=O)c2ccc(Nc3c4ccccc4nc4c(C(=O)NC(CO)(CO)CO)cccc34)cc2)n1`, the growth inhibition was 4.9%.
Turning to `CCCC(CCC)NCCOC(=O)C(CC)c1ccccc1` (stereo not drawn), the growth inhibition is 88.3% (active).
In the case of `OCCc1ccc(-n2cnc3c(Nc4ccc(Cl)cc4)ncnc32)cc1`, the growth inhibition was 44.8%.
Turning to `Cc1cccc(N2C(=O)c3ccccc3C2(c2ccccc2)N2CCCCC2)c1` (stereo not drawn), the growth inhibition is 73.7% (active).
For `CCCCN(CCO)CCNc1ccc(C)c2sc3ccccc3c(=O)c12`, the growth inhibition was 99.6% (active).
With `Cc1ccc(C)c(C(=O)CCN)c1`, the growth inhibition was 0.3%.
In the case of `O=C1C(C(O)(C(F)(F)Cl)C(F)(F)Cl)CCCC1C(O)(C(F)(F)Cl)C(F)(F)Cl` (stereo not drawn), the growth inhibition was 99.8% (active).
In the case of `CC(C)c1cc2c(cc1O)C(O)C1(O)CCCC(C)(C)[C@H]1CC2` (stereo partly drawn), the growth inhibition is 93% (active).
`CN(C)[C@@H]1C(=O)C(C(=O)NCNc2nc3n[nH]nc3c(=O)[nH]2)=C(O)[C@@]2(O)C(=O)C3=C(O)c4c(O)cccc4[C@@](C)(O)[C@H]3C[C@@H]12`: the growth inhibition was -7%.
Regarding `CCOC(=O)c1csc(=S)[nH]1`, the growth inhibition was 74.5% (active).
With `CC(=O)[O-].O=C(N/N=C/c1ccccc1[O-])c1ccccc1.[Zn+2]`, the growth inhibition was 55.8%.
For the compound `Clc1ccc(C(CCOc2ccccc2Br)Cn2ccnc2)c(Cl)c1` (stereo not drawn), the growth inhibition was 99.7% (active).
The same measure, in the same setting: the figure for `CCCC(C)C/C(C)=C\C(C)(C)C1CC(=O)N(CC)C1=O` (stereo not drawn) is 72.7% (active); for `CSC(SC)=C1C(=O)NC(Cc2ccccc2)C1=O` (stereo not drawn) it is 71.8% (active).
As for `CCCCCCSc1nc2ccc(N=Cc3ccccc3O)cc2s1`, the growth inhibition is 70.3% (active).
On to `Cc1cc(C(=O)O)c(C)c2c1sc1ccccc12`, for which the growth inhibition is 62.8%.
With `O=C(Nc1ccc(Cl)cc1)Nc1nnc2nc(C(C(=O)/C=C/c3ccccc3)c3nc4nnc(NC(=O)Nc5ccc(Cl)cc5)n4[nH]c3=O)c(=O)[nH]n12`, the growth inhibition is 46.6%.
As for `O=c1c(SSc2coc3ccccc3c2=O)coc2ccccc12`, the growth inhibition was 87.5% (active).
With `C[n+]1c(/C=C/c2ccc(N3CCCC3)cc2)sc2ccccc21`, the growth inhibition is 98.5% (active).
For the compound `CCC(C(c1ccc(Cl)cc1)c1ccc(Cl)c(Cl)c1)[N+](=O)[O-]` (stereo not drawn), the growth inhibition was 14.1%.
Turning to `O=C1OC(C2OC(=O)C(=O)C2C(=O)c2ccc([N+](=O)[O-])cc2)C(C(=O)c2ccc([N+](=O)[O-])cc2)C1=O` (stereo not drawn), the growth inhibition is 91.5% (active).
For `O=[N+]([O-])c1ccc(O)c(C2CCCCC2)c1`, the growth inhibition is 99.7% (active).
As for `O=C1c2ccccc2C(=O)N1/N=C\c1ccccc1[N+](=O)[O-]`, the growth inhibition was -3.8%.
In the case of `CC(C)(C)C(=O)CC(=O)C(F)(F)C(F)(F)C(F)(F)F.CC(C)(C)C(=O)CC(=O)C(F)(F)C(F)(F)C(F)(F)F.CC(C)(C)C(=O)CC(=O)C(F)(F)C(F)(F)C(F)(F)F.[Gd]`, the growth inhibition is 90.7% (active).
`Oc1ccc(N=Nc2ccccc2)cc1`: the growth inhibition is 99.3% (active).
For the compound `Cc1cc(NC(=S)SCc2ccc(F)cc2)ccc1Br`, the growth inhibition is 91.8% (active).
On to `OC(CN1CCc2ccccc2C1)c1ccc2ccccc2c1` (stereo not drawn), for which the growth inhibition was 88.5% (active).
`O=C1C=C/C(=C(/c2ccc(O)c(O)c2)c2ccccc2S(=O)(=O)O)C=C1O`: the growth inhibition was 5.3%.
In the case of `Cc1cc(N)c2cc(NC(=O)Nc3ccc4nc(C)cc(N)c4c3)ccc2n1`, the growth inhibition is 99% (active).
Regarding `CC(=O)N/N=C1/CC[C@@]2(C)C(=CC[C@H]3C4CCC(C(C)CCCC(C)C)[C@@]4(C)CCC32)C1(C)C` (stereo partly drawn), the growth inhibition was 24.8%.
With `Cc1ncn(-c2ccccc2O)c1C`, the growth inhibition is -28.7%.
For the compound `Oc1ccc(-c2nnc(-c3ccccc3)nn2)cc1`, the growth inhibition is -3.9%.

Source of the values: PubChem BioAssay (NCI).
